{"source": "PubChem BioAssay AID1259240", "about": "(Keith Lab, Institute of Cancer Science, University of …, 2017)", "note": "Calls of active or inactive are those of the source. Rule as the data show it: active = fold change mostly below about -2 (no sharp cut-off); inactive = mostly above about -1.8."}
{"test": "modulation of TERT promoter-driven luciferase – cell-based, luciferase reporter, human, primary screen (AID 1259240)", "settings": "A2780 TERT promoter luciferase reporter, 16 h; at 20 µM, fold versus average of vehicle-only wells"}
{"smiles": "Cc1nc(SCC(=O)c2ccccc2)c2c(=O)n(C)c(=O)n(C)c2n1", "fold change": "1.14 (inactive)"}
{"smiles": "CN(Cc1ccco1)C(=O)c1ccc(CNc2c(N3CCCCC3)c(=O)c2=O)cc1", "fold change": "-1.11 (inactive)"}
{"smiles": "COc1ccc(-c2nc3s/c(=C\\c4cccc(Cl)c4)c(=O)n3n2)cc1OC", "fold change": "-1.08 (inactive)"}
{"smiles": "O=C(COc1ccc(Cl)cc1)Nc1ccc2nc3n(c(=O)c2c1)CCCCC3", "fold change": "-1.27 (inactive)"}
{"smiles": "CCOC(=O)N1CCC(Nc2c(N(CC)CC)c(=O)c2=O)CC1", "fold change": "1.22 (inactive)"}
{"smiles": "CC(C)(C)OC(=O)CN1C(=O)c2ccccc2S1(=O)=O", "fold change": "1.98 (inactive)"}
{"smiles": "CCOC(=O)Cn1c(=O)oc2cc(S(=O)(=O)NCCC(C)C)ccc21", "fold change": "-1 (inactive)"}
{"smiles": "CC(C)Oc1ccc(-c2cc(C(F)(F)F)n3ncc(C#N)c3n2)cc1", "fold change": "-2.17 (active)"}
{"smiles": "O=C(CSc1ncnc2ccccc12)Nc1cccc(F)c1", "fold change": "1.32 (inactive)"}
{"smiles": "COC(=O)c1ccc(CSc2nc(-c3ccco3)cc(C(F)(F)F)n2)o1", "fold change": "-2.77 (active)"}
{"smiles": "CCOc1cc(C2CC(=O)Nc3cc4c(cc32)OCCO4)ccc1O", "note": "(stereo not drawn)", "fold change": "-1 (inactive)"}
{"smiles": "O=C1OC(Nc2ccc(F)cc2)c2ccccc21", "note": "(stereo not drawn)", "fold change": "-1.21 (inactive)"}
{"smiles": "O=C(CSc1nc2[nH]ncc2c(=O)n1-c1ccccc1)Nc1nsc(-c2ccc(Cl)cc2)n1", "fold change": "1.26 (inactive)"}
{"smiles": "COc1ccc(NC(=O)CN2N=NC3C(=O)N(c4ccc(Cl)cc4)C(=O)C32)c(OC)c1", "note": "(stereo not drawn)", "fold change": "-1.12 (inactive)"}
{"smiles": "CCOC(=O)/C(=N\\OC)c1cn2cc(Br)ccc2n1", "fold change": "1.2 (inactive)"}
{"smiles": "O=C1c2cccnc2C(=O)N1Cc1ccccc1", "fold change": "1.84 (inactive)"}
{"smiles": "COc1ccc(-n2c(-c3ccco3)nc3c(cnn3-c3ccc(Cl)cc3)c2=O)cc1", "fold change": "-1.39 (inactive)"}
{"smiles": "O=C(CSc1ncnc2ccccc12)NCc1ccc2c(c1)OCO2", "fold change": "-1.09 (inactive)"}
{"smiles": "CCCCNc1nc2c(c(=O)[nH]c(=O)n2C)n1CCO", "fold change": "-1.67 (inactive)"}
{"smiles": "CS(=O)(=O)Nc1ccc(Cl)c2cccnc12", "fold change": "-2.8 (active)"}
{"smiles": "Cc1cc(C)c2c(=O)n(CC(=O)NCCC3=CCCCC3)sc2n1", "fold change": "1.18 (inactive)"}
{"smiles": "O=C(CSc1ncnc2ccccc12)N1CCc2ccccc21", "fold change": "1.26 (inactive)"}
{"smiles": "CC1CCCCC1NC(=O)CN(C)S(=O)(=O)c1ccc2c(c1)CCC(=O)N2", "note": "(stereo not drawn)", "fold change": "1.04 (inactive)"}
